# Source: PubChem BioAssay (National Center for Advancing Translational Sciences (NCATS))
# DT40 TDP1 CPT: DT40-hTDP1 cell growth loss with CPT | chicken DT40 Tdp1-/-;hTDP1 cells + 20 nM CPT, ATP luminescence, 48 h | Potency, µM (doses to about 46.2 µM), for inactives: at the highest dose activity change, negative = growth inhibition, actives largely listed as inhibitors | hit rate 12% among 420,000; note: potency is the fitted concentration of half-maximal effect; nearly all actives have a fitted effect of over 55% in size
#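 Chicken DT40 Tdp1-/- cells complemented with human TDP1, 400 cells/well, exposed to compounds plus 20 nM camptothecin for at least 48 h at 37 C; viability read as ATP content by CellTiter-Glo luminescence.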
# IL-1B inflam inh: blocks inflammasome-driven IL-1 beta release. THP-1 LPS/ATP IL-1B secretion, AlphaLISA, 16 h; active compounds read low. AID 743279. activity change, % at 57.5 µM. hit rate 4.7% among 360,000; in the data active = activity change below about -50%; inconclusive = mostly about -30% to -49%
#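 Secreted IL-1B measured by AlphaLISA bead assay after 16 h compound exposure of THP-1 cells; compounds (final up to 57.5 uM) added 1 h before LPS (250 ng/mL) and ATP (1.25 mM) stimulation; lower signal means less secretion.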
# TDP1 cell noCPT: qHTS for Inhibitors of human tyrosyl-DNA phosphodiesterase 1 (TDP1): qHTS in cells in absence of CPT; hit rate 15% among 420,000; AID 686978, 2013; DT40 Tdp1-/- hTDP1 cells, no CPT, ATP luminescence, 48 h; Potency, µM (titrated, usually from 46.2 µM), for the others: at the top dose activity change, negative = growth inhibition, usual class: inhibitors; note: potency is the fitted concentration of half-maximal effect; nearly all actives have a fitted effect of over 55% in size
#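 A cellular qHTS used chicken DT40 cells lacking endogenous Tdp1 but carrying stably transfected human TDP1. Compounds were applied without camptothecin, and cell growth kinetics were judged by ATP-dependent luminescence after ≥48 hr.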
# HT1080NT lethal: kills 2HG-producing HT-1080-NT fibrosarcoma cells. HT-1080-NT fibrosarcoma viability, CellTiter-Glo ATP luminescence, 48 h. hit rate 1.6% among 360,000. Potency, µM (highest dose often 46.1 µM), for inactives: at the highest dose activity, negative = less viability, most hits filed as cytotoxic. AID 686970;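 note: NT is the 2HG producing partner of a matched IDH1 knockdown line; potency is the fitted concentration of half-maximal effect; 0% = DMSO-treated cells and -100% = media-only wells without cells; nearly all actives have a fitted effect of over 55% in size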
#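 HT-1080-NT fibrosarcoma cells (2HG-overproducing), 750 cells/well in RPMI with 5% FBS, dosed after 2 h and incubated 48 h at 37C. CellTiter-Glo luminescence normalized to DMSO and no-cell wells; concentration-response curves fitted and classed.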
# HT1080 IDH1KD tx: kills HT-1080 cells with IDH1 knockdown. HT-1080 IDH1 knockdown viability, ATP luminescence, 48 h. Potency, µM (highest dose often 46.1 µM), for the others: at the top dose activity, negative = toxicity, usual class: cytotoxic. hit rate 2% among 360,000. AID 686971;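 note: potency is the fitted concentration of half-maximal effect; 0% = DMSO wells and -100% = cell-free medium wells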
#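 Knockdown cells (IDH1KD HT-1080) received compounds 2 h after plating at 750 cells/well and were kept 48 h at 37 °C in 5% FBS RPMI. A CellTiter-Glo luminescence read gave % activity for curve fitting.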
# uPA generation: cell surface uPA generation inhibition | cell surface uPA generation assay, qHTS | Potency, µM (top dose mostly 38.3 µM), for the others: at the top dose activity change, negative = inhibition, usual class: inhibitors | hit rate 0.31% among 330,000 | AID 540303; active = well fitted inhibition curve with a large enough effect; inconclusive = small, poorly fitted or top-dose-only effect; inactive = no such curve, though single readings can be large or run the other way; tested in mouse RAW 264.7 cells; note: potency is the fitted concentration of half-maximal effect; nearly all actives have a fitted effect of over 55% in size
# * hit, by the source's call; ? = inconclusive; nt = no result given; [ ] = remark or other dose. This is a sample that favours compounds with a hit; in the whole collection about 19% have one here. Unless noted, calls come from the whole dose curve; as a rule, active = well fitted curve in the direction sought with a large enough effect; inconclusive = small, poorly fitted or top-dose-only effect, or another doubt; inactive = no such curve, though single readings can be large; an effect the other way counts as inactive or inconclusive. Unless noted, % is set by controls: 0 for no effect and ±100 for the full control effect.
SMILES,DT40 TDP1 CPT,IL-1B inflam inh,TDP1 cell noCPT,HT1080NT lethal,HT1080 IDH1KD tx,uPA generation
COc1ccc(C2=NN(C(=O)CCC(=O)O)C(c3ccccc3F)C2)cc1 (configuration not stated),-2.6%,7.1,-2.9%,10.8%,13.5%,-3.6%
C[C@@H]1CCCCO[C@@H](CN(C)Cc2ccncc2)[C@@H](C)CN([C@H](C)CO)C(=O)c2cc(NC(=O)c3ccccc3)ccc2O1,-6.9%,-17.6,?,-0.5%,9.5%,nt
Cc1cccc(N2CCN(C(c3ccc(F)cc3)c3nnc(-c4ccccc4)o3)CC2)c1C (configuration not stated),?,nt,16.4µM*,nt,nt,nt
CCOc1ccc(CC(=O)Nc2nnc3n2CCS3)cc1,-2.5%,nt,-24.8%,nt,nt,nt
COc1ccc2c(c1)c1c(c(=O)n(Cc3ccccc3)c(=O)n1Cc1ccccc1Cl)n2C,6.6%,nt,-9.1%,nt,nt,nt
CC(=O)Nc1cccc(NC(=O)Cn2cnc3c2c(=O)n(C)c(=O)n3C)c1,0.0%,nt,-2.5%,nt,nt,nt
Cc1ccccc1NC(=O)CCCC(=O)c1ccccc1,12.9%,12.9,0.0%,0.1%,4.9%,3.5%
O=c1oc2ccc(F)cc2cc1-c1nc(-c2cccs2)no1,-19.8%,nt,-13.7%,nt,nt,nt
CCCCn1c(N)c(N(C(=O)CSc2nncn2-c2ccccc2)C2CCCC2)c(=O)[nH]c1=O,-11.2%,?,3.9%,7.5%,11.6%,3.7%
O=CNC(n1cnc2c(N3CCOCC3)ncnc21)C(Cl)(Cl)Cl (configuration not stated),-11.0%,16.6,-23.5%,0.0%,2.0%,1.7%
COc1cc(OC)c(NC(=O)c2sc3ncn(CC(=O)N4CCOCC4)c(=O)c3c2C)cc1Cl,0.7%,-2.9,13.9%,6.8%,2.7%,-2.4%
Cc1cc(C)c(NC(=O)Cc2ccc(-n3c(C)nc4cccnc43)cc2)c(C)c1,18.4µM*,nt,20.6µM*,nt,nt,nt
O=C(CCc1cccnc1)NCC1Cc2cccc(-c3ncccn3)c2O1 (configuration not stated),2.6%[9.04 µM],nt,11.4%,nt,nt,nt
COCCCNC(=O)c1cc(C(=O)c2c(-c3c(Cl)cccc3Cl)noc2C)c[nH]1,23.1µM*,0.0,23.1µM*,?,?,-15.7%
COc1ccc(S(=O)(=O)N(C(=O)C(C)C)c2ccc3oc(=O)sc3c2)cc1,10.3µM*,49.7,16.4µM*,?,?,nt
CC1=C(C(=O)OC2CCC(C)CC2)C(c2ccc(O)c([N+](=O)[O-])c2)NC(=O)N1 (configuration not stated),-26.3%,1.9,-13.9%,-11.9%,-0.3%,15.8%
Cc1ccc(CNC(=O)c2ccc(Cn3c(=O)c4ccccc4n(CC(=O)Nc4c(C)cc(C)cc4C)c3=O)cc2)cc1,6.51µM*,nt,4.61µM*,nt,nt,nt
COc1ccccc1/C=C/C=N/NC(=O)c1ccccn1,1.6%,-8.6,-8.3%,?,28.9%,-2.2%
Cc1ccc(S(=O)(=O)NCc2ccc(C(=O)N3CCN(Cc4ccccc4)CC3)cc2)cc1,?,-79.4*,?,?,-19.3%,-9.2%
CCOC(=O)C(=O)N=Nc1c(O)n(C)c2ccccc12,-6.3%,3.0,17.9%,9.0%,9.4%,-8.6%
S=C(Nc1cccc(Cl)c1)Nc1cccc2cnccc12,16.4µM*,?,18.4µM*,-7.6%,-13.1%,13.2%
COc1ccc(C(=O)c2ccc(OC)c(Br)c2)cc1Br,18.4µM*,-8.0,20.6µM*,-23.6%,-28.8%,-3.1%
Cc1cccc(C=CC(=O)c2ccccc2)c1,?,-28.2,23.1µM*,-2.2%,-16.1%,-7.2%
CCOc1ccc(C(=O)NC(=S)Nc2ccccn2)cc1[N+](=O)[O-],?,25.8,?,-0.1%,3.4%,7.5%
COc1cc2c(cc1OC)CN(C(=O)/C=C/c1ccc([N+](=O)[O-])cc1)CC2,18.4µM*,-5.0,16.4µM*,13.9%,-4.2%,-1.5%
SMILES,DT40 TDP1 CPT,IL-1B inflam inh,TDP1 cell noCPT,HT1080NT lethal,HT1080 IDH1KD tx,uPA generation
COc1ccc(-n2cc(C(=O)N(C)c3cc(C)ccc3OC)c3ccccc3c2=O)cc1,?,nt,20.6µM*,nt,nt,nt
O=C(COC(=O)c1cncc(Br)c1)NCc1cccs1,-6.9%,8.6,-26.2%,1.1%,0.5%,9.8%
CCCC[C@@H]1Cc2[nH][nH]c(=O)c2[C@H](c2ccc3ccccc3c2)O1,-1.4%,-12.0,18.4µM*,0.3%,23.1µM*,nt
CCOc1cccc(-c2ccc3nncn3c2)c1,4.8%,7.3,-26.6%,12.0%,2.6%,nt
COc1cccc(C2=NCCc3cc4c(cc32)OCO4)c1OC,-3.0%,-6.1,?,-3.3%,0.4%,-2.9%
COc1ccc(-n2nc([N+](=O)[O-])c(=NCc3ccc4c(c3)OCO4)n2O)cc1,?,?,18.4µM*,-1.6%,-0.8%,-27.0%
CCC(=O)NCCc1nc2cc(NC(=O)c3ccco3)ccc2n1C,9.1%,4.5,2.8%,6.0%,1.9%,-2.3%
CC(=O)Nc1ccc(Nc2nc(-c3cc4ccccc4oc3=O)cs2)cc1,8.2µM*,-22.1,18.4µM*,-19.2%,0.8%,-11.3%
Cc1nc2cccnc2n1-c1cccc(C(=O)NCCc2ccc(Cl)cc2)c1,?,nt,18.4µM*,nt,nt,nt
C=CCOc1ccc2nc(NC(=O)OC)[nH]c2c1,0.651µM*,40.9,0.82µM*,?,1.84µM*,-11.8%
Cc1cc(Br)c(NC(=O)COn2nnc3ccc(S(C)(=O)=O)cc32)c(Br)c1,4.7%,-65.5*,-29.2%,-4.5%,-4.0%,4.7%
C=CCC1(CC=C)CCCN1C(=O)c1cc(COc2cccc(C(F)(F)F)c2)on1,14.6µM*,-9.3,14.6µM*,-1.7%,-23.2%,?
COc1ccc(CCNC(=O)Cc2c(C)c3c(cc(C)c4c(C)c(C)oc43)oc2=O)cc1,-3.9%,nt,3.0%,nt,nt,nt
CC1(c2ccc3ccccc3c2)NC(=O)N(CC(=O)N2CCN(Cc3ccc(C#N)cc3)CC2)C1=O (configuration not stated),3.26µM*,-6.4,2.06µM*,?,-21.6%,?
Cn1c(SCC2CCCO2)nnc1C1CCN(Cc2ccccc2O)CC1 (configuration not stated),8.8%[9.04 µM],nt,-4.8%,nt,nt,nt
C/C(=N\NC(=O)c1c(Cl)c(C)nn1C)c1ccc(NC(=O)c2ccncc2)cc1,?,28.9,18.4µM*,0.3%,-2.3%,-5.9%
